Laboratory results from the supplement of paper PMC10849652.
The full data set covers some 7,900 targets. This sample favours those with a hit. About 0.6% of all pairs of compound and target were hits.

What follows are targets tested with C1=CC(=C(C=C1Cl)C2=NC3=NC=CN=C3C(=N2)NC4=CC=NC=C4)F (assay: log2 fold change, soluble protein after heating vs DMSO (PISA); higher = thermal stabilisation; K562 cells, 10 uM, 30 min; active = over 0.2 and 3.5 SD of the protein, either way, in both replicates (recomputed)).
Outline: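 K562 cells at 2×10^6 cells/mL were exposed to 10 μM compound for 30 min, then aliquots were heated for 3 min across 48°C-58°C, pooled, and extracted in PBS containing 0.5% NP-40 at 4°C. The supernatant after 21,000xg for 90 min was taken as soluble protein and measured by TMTpro 16plex LC-MS/MS with channel sums equalised. Thermal stability is reported relative to control samples, with values from duplicates. Fold changes are given on a log2 scale.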

Chain of UniProt P30291 (P30291 whole entry, looked up): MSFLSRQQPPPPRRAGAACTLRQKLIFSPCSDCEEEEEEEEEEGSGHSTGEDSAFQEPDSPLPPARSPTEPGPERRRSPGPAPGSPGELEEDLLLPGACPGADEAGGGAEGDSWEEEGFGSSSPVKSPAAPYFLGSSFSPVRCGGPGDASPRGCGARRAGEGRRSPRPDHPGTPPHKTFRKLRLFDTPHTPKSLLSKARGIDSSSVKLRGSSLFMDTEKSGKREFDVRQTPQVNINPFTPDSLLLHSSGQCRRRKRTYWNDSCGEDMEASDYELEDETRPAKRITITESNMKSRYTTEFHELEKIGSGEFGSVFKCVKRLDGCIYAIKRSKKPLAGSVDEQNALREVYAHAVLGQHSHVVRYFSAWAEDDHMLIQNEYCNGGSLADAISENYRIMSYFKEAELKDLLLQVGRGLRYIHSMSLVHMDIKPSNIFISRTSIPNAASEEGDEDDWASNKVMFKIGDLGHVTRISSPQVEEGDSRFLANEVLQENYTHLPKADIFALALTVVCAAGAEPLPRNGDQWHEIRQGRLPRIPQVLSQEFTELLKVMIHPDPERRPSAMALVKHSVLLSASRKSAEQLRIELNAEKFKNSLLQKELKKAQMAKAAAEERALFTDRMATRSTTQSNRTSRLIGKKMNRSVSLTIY
Chain of UniProt Q9NQ34 (Q9NQ34 whole entry, looked up): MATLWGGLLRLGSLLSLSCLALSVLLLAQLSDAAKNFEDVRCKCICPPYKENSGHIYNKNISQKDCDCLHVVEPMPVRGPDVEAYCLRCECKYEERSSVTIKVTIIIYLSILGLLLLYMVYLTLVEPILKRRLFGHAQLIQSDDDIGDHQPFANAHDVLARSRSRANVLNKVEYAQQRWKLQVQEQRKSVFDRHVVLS
Chain of UniProt Q92890 (Q92890 whole entry, looked up): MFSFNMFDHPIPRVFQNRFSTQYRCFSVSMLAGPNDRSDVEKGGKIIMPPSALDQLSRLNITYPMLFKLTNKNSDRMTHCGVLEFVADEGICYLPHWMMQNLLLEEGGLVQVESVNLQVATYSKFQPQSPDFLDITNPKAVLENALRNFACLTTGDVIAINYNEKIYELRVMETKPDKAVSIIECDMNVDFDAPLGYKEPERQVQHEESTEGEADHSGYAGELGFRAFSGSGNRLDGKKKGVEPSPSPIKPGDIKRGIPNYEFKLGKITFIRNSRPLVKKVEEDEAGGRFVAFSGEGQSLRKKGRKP
Chain of UniProt Q9UDW1 (Q9UDW1 whole entry, looked up): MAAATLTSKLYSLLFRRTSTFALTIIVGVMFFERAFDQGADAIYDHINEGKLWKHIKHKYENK
Chain of UniProt Q9BTX3 (Q9BTX3 whole entry, looked up): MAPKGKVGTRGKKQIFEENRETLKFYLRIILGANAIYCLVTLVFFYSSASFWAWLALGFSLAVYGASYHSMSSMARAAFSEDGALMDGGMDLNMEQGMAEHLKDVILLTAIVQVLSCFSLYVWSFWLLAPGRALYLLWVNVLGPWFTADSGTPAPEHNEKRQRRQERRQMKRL
Chain of UniProt Q9P0T7 (Q9P0T7 whole entry, looked up): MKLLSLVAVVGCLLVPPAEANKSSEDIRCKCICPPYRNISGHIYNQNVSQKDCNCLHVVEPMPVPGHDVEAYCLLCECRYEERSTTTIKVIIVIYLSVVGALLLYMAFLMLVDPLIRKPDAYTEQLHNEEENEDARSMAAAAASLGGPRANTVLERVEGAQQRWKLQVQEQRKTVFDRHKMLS
Chain of UniProt O43592 (O43592 whole entry, looked up): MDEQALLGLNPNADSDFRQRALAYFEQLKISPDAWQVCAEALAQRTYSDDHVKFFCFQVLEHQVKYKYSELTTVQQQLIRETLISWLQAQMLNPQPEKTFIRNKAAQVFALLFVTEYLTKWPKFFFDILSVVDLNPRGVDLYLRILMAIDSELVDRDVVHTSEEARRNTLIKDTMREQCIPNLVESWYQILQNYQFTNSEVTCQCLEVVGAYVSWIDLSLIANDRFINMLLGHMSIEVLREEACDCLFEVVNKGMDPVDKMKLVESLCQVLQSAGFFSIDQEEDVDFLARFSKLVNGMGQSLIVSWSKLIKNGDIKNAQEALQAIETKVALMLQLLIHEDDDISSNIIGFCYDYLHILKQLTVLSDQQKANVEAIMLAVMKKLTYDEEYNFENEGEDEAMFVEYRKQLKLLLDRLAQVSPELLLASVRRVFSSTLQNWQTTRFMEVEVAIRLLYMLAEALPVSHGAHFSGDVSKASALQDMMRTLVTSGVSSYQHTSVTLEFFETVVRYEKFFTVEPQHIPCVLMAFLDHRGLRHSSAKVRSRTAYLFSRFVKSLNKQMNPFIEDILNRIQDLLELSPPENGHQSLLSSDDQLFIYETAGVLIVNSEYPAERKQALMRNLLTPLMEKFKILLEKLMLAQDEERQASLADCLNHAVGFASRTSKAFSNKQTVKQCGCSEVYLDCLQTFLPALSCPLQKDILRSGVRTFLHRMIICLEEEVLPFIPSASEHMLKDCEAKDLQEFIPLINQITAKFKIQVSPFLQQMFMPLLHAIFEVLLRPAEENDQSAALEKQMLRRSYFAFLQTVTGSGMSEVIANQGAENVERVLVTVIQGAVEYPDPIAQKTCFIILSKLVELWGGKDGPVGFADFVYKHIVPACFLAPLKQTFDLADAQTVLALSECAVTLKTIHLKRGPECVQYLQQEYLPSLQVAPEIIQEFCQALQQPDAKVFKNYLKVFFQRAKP
Chain of UniProt A0PJW6 (A0PJW6 whole entry, looked up): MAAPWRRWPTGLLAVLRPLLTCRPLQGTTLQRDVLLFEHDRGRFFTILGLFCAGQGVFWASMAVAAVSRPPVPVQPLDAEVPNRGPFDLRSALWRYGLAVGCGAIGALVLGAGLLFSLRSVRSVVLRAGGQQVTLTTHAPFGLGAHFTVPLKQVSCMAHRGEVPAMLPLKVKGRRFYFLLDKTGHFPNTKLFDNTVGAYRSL
Chain of UniProt O14980 (O14980 whole entry, looked up): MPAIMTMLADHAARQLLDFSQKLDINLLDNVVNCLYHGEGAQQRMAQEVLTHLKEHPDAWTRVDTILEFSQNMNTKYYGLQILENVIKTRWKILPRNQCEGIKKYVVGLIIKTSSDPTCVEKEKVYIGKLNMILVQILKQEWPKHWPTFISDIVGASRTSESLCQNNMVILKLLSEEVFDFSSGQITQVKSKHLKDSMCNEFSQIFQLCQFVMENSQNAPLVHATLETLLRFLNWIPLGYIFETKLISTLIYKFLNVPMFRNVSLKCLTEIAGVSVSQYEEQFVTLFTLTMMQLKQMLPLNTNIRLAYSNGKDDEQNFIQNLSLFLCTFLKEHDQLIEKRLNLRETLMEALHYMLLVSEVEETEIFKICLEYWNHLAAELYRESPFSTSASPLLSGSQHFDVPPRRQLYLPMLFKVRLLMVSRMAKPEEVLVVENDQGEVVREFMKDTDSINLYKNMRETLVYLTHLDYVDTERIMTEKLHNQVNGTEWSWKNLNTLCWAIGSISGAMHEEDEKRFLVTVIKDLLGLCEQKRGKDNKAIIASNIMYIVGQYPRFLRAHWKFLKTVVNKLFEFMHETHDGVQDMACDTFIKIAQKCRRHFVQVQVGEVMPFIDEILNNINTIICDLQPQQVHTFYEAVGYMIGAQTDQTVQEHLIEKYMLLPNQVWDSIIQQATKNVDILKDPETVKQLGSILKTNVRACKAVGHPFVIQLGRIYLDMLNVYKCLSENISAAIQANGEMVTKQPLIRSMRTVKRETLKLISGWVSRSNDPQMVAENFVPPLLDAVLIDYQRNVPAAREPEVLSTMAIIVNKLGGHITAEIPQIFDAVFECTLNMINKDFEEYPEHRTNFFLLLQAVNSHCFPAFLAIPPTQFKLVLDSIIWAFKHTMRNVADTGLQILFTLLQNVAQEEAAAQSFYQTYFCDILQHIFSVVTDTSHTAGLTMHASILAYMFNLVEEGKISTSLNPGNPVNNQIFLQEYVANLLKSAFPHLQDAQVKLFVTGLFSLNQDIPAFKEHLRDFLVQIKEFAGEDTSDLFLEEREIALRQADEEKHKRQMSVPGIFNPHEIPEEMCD
Chain of UniProt Q9NV66 (Q9NV66 whole entry, looked up): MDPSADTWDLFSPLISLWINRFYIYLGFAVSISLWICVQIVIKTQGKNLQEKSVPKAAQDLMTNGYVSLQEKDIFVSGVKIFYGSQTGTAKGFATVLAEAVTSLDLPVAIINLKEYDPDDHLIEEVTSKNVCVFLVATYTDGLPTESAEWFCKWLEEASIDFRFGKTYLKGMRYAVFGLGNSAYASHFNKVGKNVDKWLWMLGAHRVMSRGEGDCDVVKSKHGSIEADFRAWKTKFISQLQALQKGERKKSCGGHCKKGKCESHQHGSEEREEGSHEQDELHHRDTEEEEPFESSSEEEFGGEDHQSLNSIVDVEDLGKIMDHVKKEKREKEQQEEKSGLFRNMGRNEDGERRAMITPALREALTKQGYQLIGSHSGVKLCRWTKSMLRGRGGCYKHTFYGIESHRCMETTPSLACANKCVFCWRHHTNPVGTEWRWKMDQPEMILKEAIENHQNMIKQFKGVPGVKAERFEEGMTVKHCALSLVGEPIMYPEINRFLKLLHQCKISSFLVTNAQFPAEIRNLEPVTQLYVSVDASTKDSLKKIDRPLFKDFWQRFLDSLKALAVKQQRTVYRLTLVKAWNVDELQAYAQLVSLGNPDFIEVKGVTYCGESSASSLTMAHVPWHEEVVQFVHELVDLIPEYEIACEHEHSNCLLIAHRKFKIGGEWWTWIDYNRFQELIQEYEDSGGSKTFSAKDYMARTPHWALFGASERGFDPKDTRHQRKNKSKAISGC
Chain of UniProt Q86SZ2 (Q86SZ2 whole entry, looked up): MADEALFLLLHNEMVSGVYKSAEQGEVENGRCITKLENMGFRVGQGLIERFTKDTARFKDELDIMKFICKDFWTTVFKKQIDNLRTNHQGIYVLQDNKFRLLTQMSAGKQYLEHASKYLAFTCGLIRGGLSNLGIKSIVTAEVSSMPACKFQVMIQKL
Chain of UniProt Q5BJH2 (Q5BJH2 whole entry, looked up): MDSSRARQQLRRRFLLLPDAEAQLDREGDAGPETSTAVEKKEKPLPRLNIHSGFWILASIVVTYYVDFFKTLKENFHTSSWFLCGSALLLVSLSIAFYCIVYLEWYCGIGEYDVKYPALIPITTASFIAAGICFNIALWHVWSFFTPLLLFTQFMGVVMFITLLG

log2 fold change, active:
TRAPPC6B (UniProt Q86SZ2) 0.315, WDR46 (UniProt O15213) -0.816

log2 fold change, inactive:
TMEM223 (UniProt A0PJW6) -0.018, USP25 isoform 3 (UniProt Q9UHP3) 0.02, VPS41 (UniProt P49754) -0.049, WDR47 (UniProt O94967) -0.014, TMEM128 (UniProt Q5BJH2) 0.06, WDR41 (UniProt Q9HAD4) 0.128, TMEM9 (UniProt Q9P0T7) 0.254, VPS51 (UniProt Q9UID3) -0.02, TYW1 (UniProt Q9NV66) 0.055, TUBAL3 (UniProt A6NHL2) 0.099, TOM1L1 (UniProt O75674) -0.003, TPR (UniProt P12270) -0.001, TP53BP1 isoform 2 (UniProt Q12888) -0.017, TRAPPC2L (UniProt Q9UL33) -0.037, U2AF1 isoform 2 (UniProt Q01081) -0.02, TMEM9B (UniProt Q9NQ34) 0.009, VPS37A (UniProt Q8NEZ2) -0.042, WEE1 (UniProt P30291) -0.081, TNFAIP8 isoform 4 (UniProt O95379) 0.087, UBAP2L isoform 5 (UniProt Q14157) 0.005, WDR43 (UniProt Q15061) 0.008, UFD1 isoform 1 (UniProt Q92890) 0.051, UCHL5 isoform 3 (UniProt Q9Y5K5) 0.415, XPOT (UniProt O43592) 0.005, TMEM208 (UniProt Q9BTX3) 0.101, UFM1 (UniProt P61960) 0.093, UQCR10 (UniProt Q9UDW1) 0.069, USP7 (UniProt Q93009) 0.046, TTI2 (UniProt Q6NXR4) 0.003, XPO1 (UniProt O14980) 0.045, TRMT10A (UniProt Q8TBZ6) 0.004, TMEM87B (UniProt Q96K49) -0.069, VPS13B (UniProt Q7Z7G8) 0.028, VPS33A (UniProt Q96AX1) -0.054, VWA3B isoform 6 (UniProt Q502W6) 0.213
